Laboratory results published in PubChem BioAssay AID1851 (National Center for Advancing Translational Sciences (NCATS), 2009).
The campaign covered roughly 16,000 compounds. About 2,600 (16%) were called active. Another 20% or so got no clear call; they are omitted. Calls come from the whole dose curve; as a rule, active = well fitted curve in the direction sought with a large enough effect; inconclusive = small, poorly fitted or top-dose-only effect, or effect the other way; inactive = no such curve, though single readings can be large or run the other way. The list is a sample of the results.

target: Cytochrome P450 2D6 (Homo sapiens) (UniProt P10635); assay: Cytochrome panel assay with activity outcomes; conditions: recombinant CYP, pro-luciferin dealkylation, luminescence, p450-cyp2d6; series mostly up to 57.1 µM; activity, negative = inhibition: at the top concentration
% is set by controls: 0 for no effect and ±100 for the full control effect.

Sequence of Cytochrome P450 2D6 (Homo sapiens) (P10635 whole entry, looked up): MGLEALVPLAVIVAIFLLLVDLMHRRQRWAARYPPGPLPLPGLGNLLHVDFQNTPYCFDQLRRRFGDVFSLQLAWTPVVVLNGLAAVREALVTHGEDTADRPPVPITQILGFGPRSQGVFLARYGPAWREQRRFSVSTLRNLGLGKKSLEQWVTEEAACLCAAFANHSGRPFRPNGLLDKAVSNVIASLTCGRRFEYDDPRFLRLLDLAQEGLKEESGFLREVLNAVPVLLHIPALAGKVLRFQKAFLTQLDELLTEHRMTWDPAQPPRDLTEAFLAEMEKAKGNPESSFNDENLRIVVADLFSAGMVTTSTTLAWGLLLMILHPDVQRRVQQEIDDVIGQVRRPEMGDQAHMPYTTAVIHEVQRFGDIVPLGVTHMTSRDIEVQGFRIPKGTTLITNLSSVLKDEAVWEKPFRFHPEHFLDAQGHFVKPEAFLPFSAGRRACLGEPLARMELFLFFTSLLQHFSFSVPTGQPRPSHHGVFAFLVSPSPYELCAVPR

activity, negative = inhibition, inactive:
CCNc1ncc2ncc(=O)n(C[C@H]3CCCO3)c2n1 -8.66%
Cn1cccc1C(=O)N1CCC2(CCCN(Cc3ccc(C#N)cc3)C2)CC1 -1.96%
CNc1ncc(C(=O)c2ccccc2)s1 -7.9%
CCOC(=O)N1CCN(S(=O)(=O)c2ccc3[nH]cc(C(=O)O)c(=O)c3c2)CC1 1.73%
Cc1ccc(-c2cc(-c3nnc(SCC(=O)NC(C)C(C)C)n3N)c3ccccc3n2)cc1 (configuration not stated) -4.49%
CCc1ccc(-c2csc(NC(=O)C3CCCO3)c2C(=O)OC(C)C)cc1 (configuration not stated) -13.9%
CN(C)/C=N/c1ncc(C(=O)c2ccc3ccccc3c2)s1 -19.7%
O=C1NCCN1Cc1cccc(Cl)c1 2.96%
CC1=NN(c2ccccc2)C(=O)[C@@H]1N=Nc1ccc(S(N)(=O)=O)cc1 8.14% [at 11.4 µM]
Cn1c(=S)c2[nH]c(SCCCc3ccccc3)nc2n(C)c1=O -0.099% [at 11.4 µM]
Cc1ccc2cc(C(=O)O)c(C)nc2c1 14.1%
N=C(N)SCCSC(=N)N 5.17% [at 11.4 µM]
O=C(CCCCCN1C(=O)c2ccccc2C1=O)NCc1ccccn1 -2.31%
COc1cccc(Cn2c(=O)c(-c3cccs3)nc3cnc(OCc4ccccc4)nc32)c1 1.18%
COc1cc(/C=N\NC(=O)C2C(=O)NCC2c2ccccc2)cc(OC)c1O (configuration not stated) 0.0367%
COc1ccc2[nH]cc(C=O)c2c1 -3.89%
CC(=O)Nc1nc(NC(C)=O)c2[nH]c(CO)nc2n1 -2.84% [at 11.4 µM]
O=c1ccnc(SCc2ccc(Cl)cc2)[nH]1 6.62% [at 11.4 µM]
O=C(O)CNc1ccc(C(=O)O)cc1 8.05% [at 11.4 µM]
COc1ccc(N2CCN(C(=S)Nc3cc(C)cc(C)c3)CC2)cc1 -6.18%
O=C(Nc1cccc(Br)c1)/C(=C\c1cccnc1)NC(=O)c1ccco1 -9.37%

AC50, active:
CC(C)CC(=O)Nc1sc2c(c1C#N)CC(C)(C)NC2(C)C 7.94 µM
COc1ccccc1CNc1ccnc(-c2ccccc2OC)n1 1.58 µM
N=C(N)SCc1cccc2c(=O)cc(-c3ccccc3)oc12 2.51 µM
Clc1ccccc1-c1nc(NCc2cccs2)c2ccccc2n1 12.6 µM
Cc1cccc(CNc2ncncc2-c2ccccc2C)c1 3.98 µM

AC50, inactive:
O=C(c1ccc2c(c1)N(Cc1ccc(F)cc1)C(=O)CS2)N1CCOCC1
